Molecules are shown by their SMILES. Among all 290,000 compounds or so, about 3,100 (1.1%) were called active. This is one part of a sample in which actives are shown more often than they occur. A number with no mark means an inactive call. No stated cut-off is given here; in the data, active means inhibition above about 16% (passing the limit was not always enough); inactive means the rest.

Neuropeptides B/W receptor type 1 (Homo sapiens), sequence (P48145 whole entry, looked up): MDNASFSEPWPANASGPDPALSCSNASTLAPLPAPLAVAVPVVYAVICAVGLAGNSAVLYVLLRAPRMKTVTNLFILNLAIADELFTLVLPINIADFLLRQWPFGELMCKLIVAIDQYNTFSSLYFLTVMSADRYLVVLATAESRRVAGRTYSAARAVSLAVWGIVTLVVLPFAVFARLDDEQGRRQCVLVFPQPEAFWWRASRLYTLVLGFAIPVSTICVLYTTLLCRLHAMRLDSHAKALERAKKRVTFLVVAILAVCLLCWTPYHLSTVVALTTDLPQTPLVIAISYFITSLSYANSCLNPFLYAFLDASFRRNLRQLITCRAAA

This test concerns the target Neuropeptides B/W receptor type 1 (Homo sapiens) (UniProt P48145). In words: blockers of human neuropeptide B/W receptor 1 – cell-based, fluorescence, single concentration, primary screen (AID 1861).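 Further: cells stimulated with the agonist NPW; 0% = agonist with vehicle and 100% = vehicle without agonist.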 The settings on record: GPR7-expressing cells, fluorescence antagonist assay; at 4.4 µM; stronger effect = higher value.
Broadly, the inhibition is the relative decrease from the control value, in per cent. With `COc1cc(C2NC(=O)NC(c3ccccc3)=C2C(C)=O)c(Br)cc1OCC(N)=O` (configuration not stated), the inhibition was -18.1%.

Consider `CCc1ccc(NC(=O)Cn2nnc(C(=O)NCc3ccc(OC)cc3)c2N)cc1`, for which the inhibition is -9.93%.

In the case of `Cc1cccc(NC(=O)c2nc(S(=O)(=O)Cc3ccccc3)ncc2Cl)c1`, the inhibition is 9.7%.

For `CCN(CC)S(=O)(=O)c1ccc(N2CCN(C)CC2)c(NC(=O)Nc2ccccc2F)c1`, the inhibition is 6.45%.

As to `COc1ccc(C(C(O)C(=O)c2c[nH]c3ccccc23)N2CCN(c3ccccc3)CC2)cc1` (configuration not stated), the inhibition is 25.7% (active).

On to `O=[N+]([O-])c1cccc(/C=N/Nc2ncc(Br)cn2)c1`, for which the inhibition is -6.1%.

Take `COc1ccc(C2CC(c3ccc(C)cc3)Nc3ncnn32)cc1` (configuration not stated): the inhibition is 3.36%.

Consider `CC(C(=O)NC1CCS(=O)(=O)C1)N1C(=O)/C(=C/c2ccc(Cl)cc2)SC1=S` (configuration not stated), for which the inhibition was 14.5%.

For `CC(C)NC(=S)N1CCN(C(c2ccccc2)c2ccccc2)CC1`, the inhibition is -13.9%.

`COc1ccccc1N(CC(=O)N/N=C(\C)c1ccccc1O)S(=O)(=O)c1ccc(C)cc1`: the inhibition is -9.35%.

Consider `COc1ccc(NC(=O)c2cnc(NS(=O)(=O)c3ccccc3)nc2)cc1`, for which the inhibition was -10.5%.

Regarding `Cc1ccc(CN2CCNC(=O)C2CC(=O)NCc2csc(C(C)C)n2)cc1` (configuration not stated), the inhibition was 7.42%.

In the case of `CCCc1ccc(OCC(O)CN2CCN(C(=O)OCC)CC2)cc1` (configuration not stated), the inhibition is -0.9%.

Consider `CCc1ccc(NC(=O)c2ccc(Cn3cc([N+](=O)[O-])cn3)cc2)cc1`, for which the inhibition was 23.8% (active).

Consider `COc1ccc(CC(=O)NC(C)CCc2ccccc2)cc1` (configuration not stated), for which the inhibition is -6.45%.

With `CS(=O)(=O)N(CC(O)Cn1c2ccccc2c2ccccc21)c1cccc2ccccc12` (configuration not stated), the inhibition is 29% (active).

As to `Cc1ccc(F)cc1NC(=O)c1ccc2c(c1)OCO2`, the inhibition is -15.9%.

Consider `Cn1c2ccc(F)cc2c2nnc(NN)nc21`, for which the inhibition was -11.3%.

Regarding `O=C(Nc1ccc(Br)cc1F)C1CC(=O)N(C2CCCCC2)C1` (configuration not stated), the inhibition was -3.95%.

For `COc1ccc(C(=O)NC(=S)N2CCCCC2c2cccnc2)cc1OC` (configuration not stated), the inhibition is -2.66%.

In the case of `CC(C)c1ccc(C(=O)OC2CCOC2=O)cc1` (configuration not stated), the inhibition was -10.7%.

On to `CCn1c(SCc2ccccc2)nc2cc(OC)c(OC)cc2c1=O`, for which the inhibition is -30.7%.

Consider `CCCCCCCCCCOC(=O)Cn1c(COc2cccc(OC)c2)[n+](C)c2ccccc21`, for which the inhibition was 65% (active).

Take `CCCC(=O)Nc1ccc(Cl)c(NC(=O)c2ccc(Br)o2)c1`: the inhibition is -14%.

For `CC(=O)OC(C(=O)NC1CCCCC1)c1ccccc1` (configuration not stated), the inhibition is -8.98%.

As for `Cc1cnc(CN(C)C(=O)C2CCC(=O)N(CCc3cccc(F)c3)C2)[nH]1` (configuration not stated), the inhibition is -18.8%.

As to `O=C(NCc1cccc(CNC(=O)Nc2cccc(O)c2)c1)Nc1cccc(O)c1`, the inhibition is -9.18%.

Turning to `COc1ccc(C(=O)N2CCCC(C(=O)c3ccccc3OC)C2)cc1OC` (configuration not stated), the inhibition is -2.49%.

`Cc1ccc(C(=O)OCC(=O)NCc2ccc3c(c2)OCO3)s1`: the inhibition was -1.76%.

With `COc1ccccc1/C=N\Nc1cc(C)nc(-n2nc(C)cc2C)n1`, the inhibition is -14.4%.

Turning to `Cc1ccc(NC(=O)CSc2nc(CSc3ccc(C)cc3)cc(=O)[nH]2)cc1`, the inhibition is -13.7%.

Turning to `O=C(C1CC(=O)N(c2ccc(Br)cc2)C1)N1CCCC1` (configuration not stated), the inhibition was -7.92%.

In the case of `COc1ccc(CCNC(=O)C(=O)NCC2OCCN2S(=O)(=O)c2cccs2)cc1OC` (configuration not stated), the inhibition was -18.7%.

With `CCOC(=O)C1=C(C)NC(SC)=NC1c1ccccc1` (configuration not stated), the inhibition is -17%.

`Cc1ccc(SCc2c(C(=O)N/N=C/c3cccnc3)nnn2-c2nonc2N)cc1`: the inhibition was -12%.

For the compound `CCn1c(SCC(=O)Nc2ccc3c(c2)OCCO3)nnc1-c1ccncc1`, the inhibition is -4.19%.

Consider `COc1ccc(C(=O)NC2CC2)cc1OC1CCN(Cc2cnn(C)c2)CC1`, for which the inhibition is 0.96%.

For `COc1cccc(CNS(=O)(=O)c2ccc3c(c2)CC(C)N3C(=O)C2CCC2)c1` (configuration not stated), the inhibition was 17.9%.

For `CC(=O)Oc1ccc2c(=O)oc(-c3ccc([N+](=O)[O-])cc3)nc2c1`, the inhibition is -20.8%.

Turning to `CC1=C(C(=O)OC(C)(C)C)C(c2ccc(Br)cc2)NC(=O)N1CCCC(=O)O` (configuration not stated), the inhibition was -5.35%.

Turning to `CCOc1ccc(NC(=S)N2CCC(NC(=O)c3ccccc3)CC2)cc1`, the inhibition was -6.68%.

For `c1ccc(C2CNCc3c2ccc2ccccc32)cc1` (configuration not stated), the inhibition was 38.9% (active).

In the case of `O=C(Nc1ccc2ccccc2c1)Nc1ccc2snnc2c1`, the inhibition is 31.3% (active).

On to `c1ccc(-c2cc(-c3nnc4sc(-c5ccccn5)nn34)[nH]n2)cc1`, for which the inhibition was -17.3%.

As for `COc1cc(OC)c(OC)cc1/C=N/Nc1ncnc2c1[nH]c1ccc(C)cc12`, the inhibition is -19.8%.

As to `CCN(CC)CCCNC(=O)c1c(O)c2cc(F)cc3c2n(c1=O)C(C)CC3` (configuration not stated), the inhibition is 4.5%.

For the compound `Cc1ccc2c(=O)oc(N(C)C)nc2c1`, the inhibition is 9.69%.

As to `O=C(NCCCN1CCOCC1)c1cc(-c2ccccc2F)no1`, the inhibition was -6.4%.

On to `CCC1C(=O)NCCN1C(=O)c1ccc2nc(Cc3ccc(OC)cc3)oc2c1` (configuration not stated), for which the inhibition was 10.3%.

In the case of `O=C(NCCCN1CCOCC1)c1ccc2c(c1)N(Cc1cccc(F)c1)C(=O)c1ccccc1S2`, the inhibition was 24.4% (active).

Regarding `CC(=O)Nc1cccc(Nc2nc(-c3cccs3)nc3ccccc23)c1`, the inhibition was -8.63%.

Turning to `COc1cc(C(C(=O)NC2CCCC2)N(Cc2ccccc2)C(=O)c2snc(C(N)=O)c2N)ccc1O` (configuration not stated), the inhibition is -10.6%.

For the compound `CS(=O)(=O)c1ccc(-c2nnn(CC(=O)Nc3ccc4c(c3)OCCO4)n2)cc1`, the inhibition was 11.6%.

Regarding `COc1ccc2c(CC(=O)OCC(=O)NC(N)=O)coc2c1`, the inhibition was -8.77%.

Turning to `CCn1c(COc2ccccc2)nnc1SCC(=O)NCc1ccco1`, the inhibition is 3.08%.

As for `COc1cc(NC(=O)c2ccccc2NS(=O)(=O)c2ccc(Cl)s2)cc(OC)c1`, the inhibition is 26.7% (active).

In the case of `CCN(CC)CCn1cnc2c1c(=O)[nH]c(=O)n2Cc1ccccc1`, the inhibition is -8.02%.

Take `CCCCN(CCCC)CC(O)Cn1c2ccccc2c(=O)c2ccccc21` (configuration not stated): the inhibition was 4.5%.

`Cc1ccc(NC(=O)CN2C(=O)NC(C)(c3ccc(Cl)cc3)C2=O)c(Br)c1` (configuration not stated): the inhibition is 22.3% (active).

As to `CCNC(=S)N(CCN(CC)CC)Cc1cc2cc3c(cc2[nH]c1=O)OCCO3`, the inhibition was -10.2%.

With `COc1cc(C(=O)NCc2cc3cc(Cl)ccc3n2C)cc(OC)c1OC`, the inhibition was -5.99%.

`O=C(OCN1C(=O)c2ccccc2C1=O)/C(=C\c1ccco1)NC(=O)c1ccccc1`: the inhibition was 19% (active).

For the compound `CCOC(=O)N1CCN(S(=O)(=O)c2ccc(OC)cc2)CC1`, the inhibition is -0.89%.

For the compound `CCOc1ccc(C(=O)NC(=S)Nc2ccc(NC(=O)C(C)C)cc2)cc1[N+](=O)[O-]`, the inhibition is -1.37%.

Turning to `O=C(COC(=O)c1cccs1)Nc1ccccc1Cl`, the inhibition is -12.8%.

`CCCOc1ccccc1C1CC(=O)Nc2cc3c(cc21)OCO3` (configuration not stated): the inhibition is 23.7% (active).

Take `Nc1cccc2c1C(=O)N(Cc1nnc(-c3ccccc3Br)o1)C2=O`: the inhibition was -16%.

With `O=C1c2ccccc2C(Nc2ccc3c(c2)OCCO3)N1Cc1ccco1` (configuration not stated), the inhibition was 17.6% (active).

On to `COc1ccc(Nc2cc(C)nc(-n3nc(C)cc3C)n2)cc1`, for which the inhibition is 20.7% (active).

As for `Cc1ccccc1Nc1nnc(SCC(=O)c2cc3ccccc3o2)s1`, the inhibition is 28% (active).

Take `COc1ccc(OCc2nnc3n2N=C(c2ccccc2)C(CC(=O)O)S3)cc1` (configuration not stated): the inhibition was -5.82%.

Take `COc1cc(-c2nn3c(-c4cccc(C)c4)nnc3s2)cc(OC)c1OC`: the inhibition is 12.2%.

In the case of `CCc1c(C)nc2c(-c3ccccc3)c(C)nn2c1Nc1ccc(NC(C)=O)cc1`, the inhibition is 27.4% (active).

Consider `COc1cccc(N2CCN(c3ccc4nnc(CCC(=O)N5CCN(C)CC5)n4n3)CC2)c1`, for which the inhibition is -14.2%.

For the compound `CC(C)[C@H](NC(=O)N1CCn2c1nc1ccccc12)C(=O)NC1CC1`, the inhibition was -2.43%.

Turning to `O=C(CN1CCN(C(=S)NC2CCCC2)CC1)Nc1ccc(Oc2ccccc2)cc1`, the inhibition was 22.4% (active).

On to `O=C(O)c1ccc(OCC2CCCO2)cc1` (configuration not stated), for which the inhibition is -9.77%.

For the compound `CN(C)CCNC(CC(=O)Nc1ccc(Cl)c(Cl)c1)C(=O)O` (configuration not stated), the inhibition is -6.94%.

Regarding `O=C(CSc1nnnn1C1CCCC1)N1CCCCC1`, the inhibition was 0.56%.

For `CCOc1ccc(S(=O)(=O)Nc2ccc(OC)nc2)cc1`, the inhibition was 6.88%.

Regarding `Cc1cccc(NC(=S)NCCc2ccc(Cl)cc2)c1C`, the inhibition was -3.82%.

Consider `O=C(Cc1ccccn1)c1ccc(O)cc1O`, for which the inhibition was 1.18%.

Take `CCOc1ccc(NC(=O)C2CCN(C(=O)N3CCOc4ccccc43)CC2)cc1`: the inhibition was 5.19%.

With `COc1ccc2c(CC(=O)N3CCc4cc(OC)c(OC)cc4C3)coc2c1`, the inhibition was 20.9% (active).

With `COc1ccc(CC(=O)Nc2cc(S(=O)(=O)N3CCCCC3)ccc2N2CCN(C)CC2)cc1`, the inhibition was 19.6% (active).

On to `CC(=O)c1cccc(NC(=O)c2ccncc2)c1`, for which the inhibition is -7.93%.

As for `CCSc1nsc(NC(=O)Nc2ccccc2OC)n1`, the inhibition was 0.35%.

On to `COc1cc(OC)cc(C(=O)N[C@H](C(=O)OCC(=O)NC(C)c2ccccc2)C(C)C)c1` (some centres not stated), for which the inhibition was 34.5% (active).

For `Cc1cccc(-c2nnc(SCC(=O)O)n2Cc2ccccc2)c1`, the inhibition is -5.33%.

`Cc1cc(C)c(C(=O)CSc2nc(C)cc(=O)[nH]2)c(C)c1`: the inhibition is 5.17%.

In the case of `CCCCNC(=O)CSc1nc2ccc(NC(=O)CSc3nnc(N)s3)cc2s1`, the inhibition is -5.46%.

In the case of `COc1ccc(NS(=O)(=O)c2ccc(NC(=O)c3ccc(N(C)S(C)(=O)=O)cc3)cc2)cc1`, the inhibition is 22.9% (active).
